SENP8 block-1 – inhibitors of human SENP8 protease; actives 1.2% (n = 330,000); inhibition, % at 10 µM; Q96LD8; purified SENP8, Z-RLRGG-aminoluciferin cleavage, luminescence; in the data active = inhibition above about 50%
Target sequence (Q96LD8 whole entry, looked up): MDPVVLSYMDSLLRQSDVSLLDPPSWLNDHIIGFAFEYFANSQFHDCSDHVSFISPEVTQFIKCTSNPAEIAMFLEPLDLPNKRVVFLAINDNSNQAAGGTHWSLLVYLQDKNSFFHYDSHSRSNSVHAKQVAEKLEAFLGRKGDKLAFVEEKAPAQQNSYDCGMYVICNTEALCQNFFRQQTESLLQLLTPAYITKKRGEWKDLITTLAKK
SENP6 inh – blocks the human protease SENP6 | Q9GZR1 | Recombinant SENP6 catalytic domain, aminoluciferin luminescence | inhibition, % at 10 µM | actives 1.8% (n = 330,000) | AID 2599;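 active = inhibition above about 50% at the single tested dose, limit read from the data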
Platelet DG rel – platelet dense granule release activity; actives 0.22% (n = 300,000); human platelet-rich plasma, SFLLRN dense granule ATP release, luminescence; inhibition, %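 (compounds screened at 7.5 µM in platelet-rich plasma)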;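 active = mean replicate score, as percent of positive control, at or above 50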
SENP7 inh – inhibitors of human SENP7 protease; recombinant SENP7, Z-RLRGG-aminoluciferin luminescence, 40 min; inhibition, % at 5 µM; actives 1.5% (n = 330,000); AID 434973;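 active = inhibition above about 50% at the single test dose, limit read from the data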
SENP8 block-2 – SENP8 (human) protease inhibition | inhibition, % at 20 µM | Q96LD8 | actives 0.64% (n = 360,000) | recombinant SENP8, Nedd8 substrate fluorescence; in the data active = inhibition mostly above about 40%, no sharp cut-off; inactive = mostly below about 27%
SENP8 confirm – human SENP8 inhibition, confirmed; inhibition, % at 12.5 µM; shares compounds with SENP7 inh; Recombinant SENP8, Z-RLRGG-aminoluciferin luminescence, 60 min; actives 40% (n = 6,200);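 active = mean inhibition across replicates above about 50%, limit read from the data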
SENP6 confirm – confirmation of human SENP6 protease inhibitors | recombinant SENP6, Z-RLRGG-aminoluciferin luminescence | actives 58% (n = 6,200) | inhibition, % at 12.5 µM | shares compounds with SENP7 inh
SENP7 conf – human SENP7 inhibition, confirmed; recombinant SENP7, Z-RLRGG-aminoluciferin luminescence, 40 min; AID 488917; actives 69% (n = 6,200); inhibition, % at 12.5 µM; shares compounds with SENP7 inh
Casp3 select – selectivity test for SENP inhibitors: human caspase-3 inhibition | shares compounds with SENP7 inh | actives 60% (n = 6,200) | AID 488918 | purified caspase-3, Z-DEVD-aminoluciferin luminescence, 60 min | inhibition, % at 12.5 µM;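 active = mean inhibition above about 50%, limit read from the data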
Target sequence (P42574 28-227 limits assumed): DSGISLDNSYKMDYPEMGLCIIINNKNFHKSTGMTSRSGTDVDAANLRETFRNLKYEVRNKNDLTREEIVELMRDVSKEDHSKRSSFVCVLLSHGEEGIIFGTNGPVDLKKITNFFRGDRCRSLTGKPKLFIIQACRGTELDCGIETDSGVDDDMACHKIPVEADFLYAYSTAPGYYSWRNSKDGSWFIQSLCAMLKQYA
Luc interf – interferes with luciferase luminescence in SENP counter-screen | shares compounds with SENP7 inh | Pre-incubated SENP8/Z-RLRGG-aminoluciferin, luciferase luminescence interference | inhibition, % at 12.5 µM | actives 39% (n = 6,200);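 active = mean inhibition above about 50% when retested at one dose, limit read from the data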
Each line names hits and unclear results; the compound was inactive in the other large screens (follow-up assays come after a bar, where shown). Compounds with a hit are over-represented: about 2.4% of the library has one in this group of screens.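 The calls were made as follows, unless noted: active = mean inhibition above about 50% in the one-dose retest (limit read from the data); inactive = the rest.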

CCOC(=O)Nc1cccc(NC(=O)c2cc(OC)cc(OC)c2)c1	SENP6 inh 64, SENP7 inh 71 | SENP8 confirm 74 | SENP6 confirm 70 | SENP7 conf 88 | Casp3 select 76 | Luc interf 74
CCC(=O)Nc1cccc(-c2ccc(N3CCCCC3)nn2)c1	SENP6 inh 58, SENP7 inh 52 | SENP8 confirm 52 | SENP6 confirm inactive | SENP7 conf 79 | Casp3 select 77 | Luc interf 61
C/C(=N\NC(=O)c1cc2c(s1)CCC(C)C2)c1ccc[nH]1 (centres undefined)	SENP7 inh 70 (no result: Platelet DG rel) | SENP8 confirm inactive | SENP6 confirm inactive | SENP7 conf 81 | Casp3 select 59 | Luc interf inactive
O=C(O)c1ccc(N/N=C/c2ccnc3ccccc23)cc1	SENP8 block-1 82, SENP6 inh 91, SENP7 inh 92 | SENP8 confirm 77 | SENP6 confirm 90 | SENP7 conf 92 | Casp3 select 69 | Luc interf inactive
Cc1cc(C(=O)COC(=O)c2ccc(O)cc2O)c(C)n1-c1ccccc1	SENP8 block-1 84, SENP6 inh 89, SENP7 inh 61 (no result: Platelet DG rel) | SENP8 confirm 88 | SENP6 confirm 89 | SENP7 conf 96 | Casp3 select 59 | Luc interf inactive
Cc1ccccc1C(=O)O/N=C(\N)c1ccccc1	SENP8 block-1 93, SENP6 inh 95, Platelet DG rel 60, SENP7 inh 100 | SENP8 confirm 97 | SENP6 confirm 98 | SENP7 conf 102 | Casp3 select 98 | Luc interf 96
Cc1nc(NC(=S)NC(=O)c2ccccc2)sc1C	none
O=C(Nc1nnc(-c2ccco2)s1)c1ccccc1	SENP6 inh 68 | SENP8 confirm inactive | SENP6 confirm 54 | SENP7 conf 85 | Casp3 select 77 | Luc interf inactive
CN1C(=O)CCC2(c3ccccc3)CC=C(O)C=C12 (centres undefined)	none (no result: SENP8 block-1, SENP6 inh, Platelet DG rel, SENP7 inh)
CC(C)(C)c1ccc(OCCNC(=O)Cc2ccc(F)cc2)cc1	none
Cc1cccc(C(=O)Nc2sc3c(c2C(=O)O)CCC3)c1	SENP8 block-1 96, SENP6 inh 99, SENP7 inh 87 | SENP8 confirm 96 | SENP6 confirm 96 | SENP7 conf 100 | Casp3 select 95 | Luc interf 94
Cc1cc(NC(=O)CSc2nnc(C3COc4ccccc4O3)n2C)no1 (centres undefined)	none
O=c1[nH]c2ccccc2cc1CN(Cc1ccco1)S(=O)(=O)c1ccccc1	none
CC(C(=O)Nc1cccc(S(=O)(=O)N2CCOCC2)c1)N1CCN(c2ccc(F)cc2)CC1 (centres undefined)	none
Cc1cc(/C=N/Nc2ncnc(N)c2[N+](=O)[O-])c(C)n1-c1ccccc1	SENP8 block-1 94.5, Platelet DG rel 67.4, SENP7 inh 97.0, SENP8 block-2 55.2 | SENP8 confirm inactive | SENP6 confirm 60.7 | SENP7 conf 94.8 | Casp3 select 51.5 | Luc interf inactive
COc1ccc(CNC(=O)CN(Cc2ccco2)C(=O)CCC(=O)Nc2ccccn2)cc1	none
Cc1ccc(NC(=O)n2ncc3c(C)cccc32)c(C)c1	none
CCCC[C@@H]1CNC(=O)C(=O)N1CCc1cccc(F)c1	none (no result: SENP8 block-1, SENP6 inh, Platelet DG rel, SENP7 inh)
COC(=O)c1cccc(NC(=O)c2cccc(OC)c2)c1	SENP8 block-1 65, SENP6 inh 85, SENP7 inh 84 (no result: Platelet DG rel) | SENP8 confirm 69 | SENP6 confirm 71 | SENP7 conf 94 | Casp3 select 85 | Luc interf 78
O=C(Nc1ccc2ccccc2n1)c1ccccc1	SENP8 block-1 87, SENP6 inh 88, SENP7 inh 93 | SENP8 confirm 85 | SENP6 confirm 85 | SENP7 conf 98 | Casp3 select 89 | Luc interf 89
C/C(=N\OCc1cccc(C(=O)O)c1)c1ccc(Cl)cc1	SENP8 block-1 97.1, SENP6 inh 97.4, SENP7 inh 100.8 | SENP8 confirm 99.2 | SENP6 confirm 99.7 | SENP7 conf 103.0 | Casp3 select 96.8 | Luc interf 98.4
O=c1c2ccc(F)cc2sn1-c1ccccc1	none (no result: SENP8 block-1, SENP6 inh, Platelet DG rel, SENP7 inh)
O=C1NC(=O)/C(=C\c2ccc(OCc3ccccc3)cc2)S1	SENP6 inh 64.5 | SENP8 confirm inactive | SENP6 confirm inactive | SENP7 conf inactive | Casp3 select inactive | Luc interf inactive
COc1cc(C(=O)Nc2cccc(C)c2C)ccc1OCC(=O)N1CCOCC1	none (no result: Platelet DG rel)
Cc1ccc(/C=C/C2=NN(C)C(=O)CC2)cc1	SENP8 block-1 76, SENP7 inh 86 | SENP8 confirm 75 | SENP6 confirm 81 | SENP7 conf 98 | Casp3 select 93 | Luc interf 62
CCOC(=O)c1cc(-c2ccccc2)sc1NC(=O)c1ccc(OC)c(OC)c1	none
C/C(=N\OCc1ccc(C#N)cc1)c1ccccc1	SENP8 block-1 79.4, SENP6 inh 88.5, SENP7 inh 80.1 | SENP8 confirm 81.7 | SENP6 confirm 86.1 | SENP7 conf 96.9 | Casp3 select 77.1 | Luc interf 68.5
Cc1ccc2c(c1)COc1c3ccc(C(=O)N4CCOCC4)cc3nn1-2	SENP6 inh 70.8, SENP7 inh 69.3 | SENP8 confirm 71.5 | SENP6 confirm 69.1 | SENP7 conf 90.4 | Casp3 select 88.2 | Luc interf 75.6
Cc1oc2ccc(OCc3c(F)cccc3Cl)cc2c1C(=O)O	none
COc1ccc2cc1Oc1ccc(cc1)C[C@H]1c3cc(c(OC)cc3CCN1C)Oc1c(OC)c(OC)cc3c1[C@@H](C2)N(C)CC3	SENP6 inh 58, SENP8 block-2 76 (no result: Platelet DG rel) | SENP8 confirm inactive | SENP6 confirm inactive | SENP7 conf inactive | Casp3 select inactive | Luc interf inactive
CCOC(=O)/C(C#N)=C1\SS/C(=C(/C#N)C(=O)OCC)S1	none (no result: SENP8 block-2)
CCCN(CC(=O)Nc1ccccc1C)C(=O)c1ccc(C2SCCS2)cc1	none
Cc1ccc(C(=O)Nc2ccc(OCc3ccccc3)cc2)cc1[N+](=O)[O-]	none
O=C(Nc1ccc2c(c1)OCCO2)c1ccc(Cl)cc1Cl	SENP6 inh 71.3, SENP7 inh 66.6 | SENP8 confirm 70.0 | SENP6 confirm 66.1 | SENP7 conf 86.7 | Casp3 select 69.9 | Luc interf 64.8
CCn1c(C)c(C(C)=O)cc(C#N)c1=O	SENP7 inh 79.4 | SENP8 confirm inactive | SENP6 confirm inactive | SENP7 conf inactive | Casp3 select inactive | Luc interf inactive
Cc1[nH]c2ccccc2c1C(=O)C(=O)Nc1ccc2c(c1)OCCO2	none
COC(=O)c1ccc2nc(-c3ccc(S(C)(=O)=O)cc3)cn2c1	none
